Each structure is given as a SMILES string. “And” between values parts separate entries of the source, which are not always exact repeats. Equal values may be shown once. About 250 (25%) of roughly 1,000 compounds were called active. About 31% were inconclusive and are not listed. Not all results are given here. Results with a measured potency or affinity are listed apart. Values without a mark were called inactive. No rule for the calls is given here.

62 molecules from PubChem BioAssay AID1259420 (Broad Institute, 2018) can be followed below.

The nature of this experiment: compound activity on host-cell Toxoplasma growth – dose response (AID 1259420).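 Also: host cells were HeLa; final incubation lasted 72 hours.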 As to conditions: Toxoplasma gondii growth in host cells, no IFN-gamma.

As for `CC(C)n1c(C(=O)N2CCN(c3ccncc3)CC2)cc2c1c1ccccc1n2C`, the max activity (at 19.5 µM unless noted) was 37.4%. Same read-out and setting: for `COc1ccccc1C#Cc1ccc([C@@H]2[C@H](CO)N3CCCCN(C(=O)C4CCC4)C[C@@H]23)cc1` the value was 17.3%; for `CS(=O)(=O)N1CCO[C@@H]2CN(C(=O)Cc3ccccn3)CC[C@H]2C1`, -18.9% [at 1.2 µM]; for `Cn1c([N+](=O)[O-])cnc1COC(N)=O`, -13.4% [at 0.6 µM]. Consider `N#C[C@H]1N[C@@H](CO)[C@@H]1c1ccc(C#CC2CCCCC2)cc1`, for which the max activity (at 19.5 µM unless noted) was 28% [at 21 µM].

`C=CC[C@@H]1CC=C[C@@H](C)N1C(=O)CCn1c(C)cc(C)nc1=O`: the max activity runs as follows: (at 0.16 µM) 10.8%; (at 10 µM) -10.5%. As for `Oc1[nH]c2ccccc2c1N=Nc1nc(Nc2ccccc2)nc(N2CCOCC2)n1`, the max activity (at 19.5 µM unless noted) is -17.4% [at 5 µM]. On to `COc1cccc(-c2ccc3c(c2)[C@H]2[C@H](CCN2S(=O)(=O)c2ccccc2F)[C@H](CO)N3)c1`, for which the max activity (at 19.5 µM unless noted) was 10%. In the case of `O=C(c1cnccn1)N1CC(=O)N2[C@H](C1)[C@H](c1ccc(/C=C/c3ccccc3)cc1)[C@@H]2CO`, for the setting “at 19.5 µM unless noted”, the max activity is 11.5% [at 0.16 µM]. For the molecule `O=S1(=O)c2ccccc2OCC2(CCN(Cc3ccc(F)cc3)CC2)CN1CC1CC1`, the max activity (at 19.5 µM unless noted) is 28.5%. Same read-out and setting: for `COCC#Cc1ccc([C@H]2[C@H](CO)N3CCCCN(C(=O)NC4CCCC4)C[C@@H]23)cc1` the value was -13.1% [at 10 µM]. The same measure, in the same setting: for `O=C(Nc1ccc2c(c1)OCO2)N1C[C@@H]2N[C@H](C1)C2c1ccc(C=Cc2ccccc2)cc1` (stereo partly drawn) the value was 38% [at 10 µM]; for `CN1C(=O)c2cc(NC(=O)c3cccc(F)c3)ccc2OC[C@H]2O[C@@H](CC(=O)NCC3CCCCC3)CC[C@@H]21`, -18% [at 2.6 µM]. The same measure, in the same setting: for `CN1C(=O)c2cc(NC(=O)c3cccc(F)c3)ccc2OC[C@@H]2O[C@@H](CC(=O)NCC3CCCCC3)CC[C@@H]21` the value was -20.9% [at 2.6 µM]; for `COc1cccc(C(=O)Nc2ccc3c(c2)C(=O)N(C)[C@H]2CC[C@@H](CC(=O)N[C@@H](C)c4ccccc4)O[C@H]2CO3)c1`, 8.03% [at 0.3 µM]. Consider `CC(C)c1cccc(NC(=O)C[C@H]2CC[C@H]3[C@@H](COc4ccc(NS(=O)(=O)c5ccccc5Cl)cc4C(=O)N3C)O2)c1`, for which the max activity (at 19.5 µM unless noted) is -22.8% [at 10 µM]. For the molecule `CN1C(=O)c2cc(NC(=O)c3cccc(F)c3)ccc2OC[C@@H]2O[C@H](CC(=O)NCC3CCCCC3)CC[C@@H]21`, under “at 19.5 µM unless noted”, the max activity is -23.6% [at 10 µM]. `CN1C(=O)c2cc(NC(=O)c3cccc(F)c3)ccc2OC[C@H]2O[C@@H](CC(=O)NCC3CCCCC3)CC[C@H]21`: the max activity is 4.44% (at 0.16 µM), -19.3% (at 5 µM) and -5.09% (at 19.5 µM). Take `Cc1ccccc1S(=O)(=O)N1CCCCN2[C@H](CO)[C@H](c3ccc(C#CCN(C)C)cc3)[C@@H]2C1`: for the setting “at 19.5 µM unless noted”, the max activity was -9.35% [at 10 µM]. Consider `Cc1ccccc1-c1ccc(C2[C@@H]3CN(C(=O)C4CCOCC4)C[C@H]2N3)cc1` (stereo partly drawn), for which the max activity (at 0.6 µM) was -10.3% and the max activity (at 5 µM) is -5.78%. Consider `C1=C(c2ccccc2)CC(c2ccccc2)=NN=C1c1ccccc1`, for which, where the note is “at 19.5 µM unless noted”, the max activity was -9.17% [at 10 µM]. Still for that read-out and setting: to `COc1cccc(S(=O)(=O)N2CCCCN3[C@H](C2)[C@@H](c2ccc(C#CCC(C)C)cc2)[C@@H]3CO)c1` belongs -34.5% and -29.4%.

As to `O=S(=O)(c1ccccc1)N1CCCCN2[C@H](CO)[C@@H](c3ccc(C#CC4CCCC4)cc3)[C@@H]2C1`, the max activity (at 19.5 µM unless noted) is 39.2%. The same measure, in the same setting: for `COc1cccc(S(=O)(=O)N2CCCCN3[C@H](CO)[C@@H](c4ccc(C#CCC(C)C)cc4)[C@@H]3C2)c1` the value was -24.9% [at 0.038 µM]; for `COc1cccc(S(=O)(=O)N2CCCCN3[C@@H](CO)[C@H](c4ccc(C#CCC(C)C)cc4)[C@@H]3C2)c1`, -27.2% [at 0.3 µM]; for `O=S(=O)(c1ccccc1)N1CCCCN2[C@H](C1)[C@@H](c1ccc(C#CC3CCCC3)cc1)[C@@H]2CO`, 22.5%. For `O=S(=O)(c1ccccc1)N1CCCCN2[C@@H](CO)[C@@H](c3ccc(C#CC4CCCC4)cc3)[C@@H]2C1`, the max activity (at 19.5 µM unless noted) was 18.8% [at 10 µM]. Consider `COc1cccc(S(=O)(=O)N2CCCCN3[C@H](CO)[C@H](c4ccc(C#CCC(C)C)cc4)[C@@H]3C2)c1`, for which the max activity was -25.2% (at 0.038 µM) and -36.4% (at 19.5 µM). For the molecule `CNCCCC12CCC(c3ccccc31)c1ccccc12`, the max activity (at 19.5 µM unless noted) was 17.3%. Same read-out and setting: for `CCC(=O)N1CC(=O)N2[C@H](C1)[C@H](c1ccc(C#CCC(C)C)cc1)[C@@H]2CO` the value was -9.55% [at 5 µM]; for `O=C(NC1CCCC1)N1CC(=O)N2[C@H](CO)[C@H](c3ccc(C4=CCCCC4)cc3)[C@@H]2C1`, 10.5% [at 0.6 µM]. The same measure, in the same setting: to `CS(=O)(=O)N1CC(=O)N2[C@H](CO)[C@@H](c3ccc(C#CCC4CCCC4)cc3)[C@H]2C1` belongs 17.7% [at 21 µM].

`COC(=O)C[C@H]1CC[C@@H]2[C@@H](COc3ccc(NC(=O)Nc4cccc(C#N)c4)cc3C(=O)N2C)O1`: the max activity (at 19.5 µM unless noted) was 32.3% and 6.8%. With `CC=Cc1ccc2n(c1=O)C[C@H]1[C@H](CO)[C@@H](C(=O)Nc3ccc(-c4ccccc4)cc3)[C@@H]2N1C(=O)CC` (mixture of isomers), where the note is “at 19.5 µM unless noted”, the max activity is -8.34%.

On to `CC(=O)NC1=NN(C(C)=O)C(C)(c2ccccc2)S1` (stereo not drawn), for which, under “at 19.5 µM unless noted”, the max activity is 5.61% [at 0.16 µM].

Regarding `COc1ccccc1C#Cc1ccc([C@H]2[C@H](CO)N3CCCCN(C(=O)C4CCC4)C[C@@H]23)cc1`, the max activity reads like this: (at 10 µM) 11.5%; (at 19.5 µM) -7.69%. `CN(C)CCNC(=O)c1ccc2onc(-c3coc(C4CC4)n3)c2c1`: the max activity (at 19.5 µM unless noted) was 24.6%. Consider `COc1ccccc1Cn1ncc2c1CCCC2NC(=O)c1cc(-c2cccs2)no1` (stereo not drawn), for which the max activity (at 19.5 µM unless noted) is 11.7% [at 1.2 µM]. On to `O=C(C1CCOCC1)N1CC(=O)N2[C@H](C1)[C@@H](c1ccc(/C=C/c3ccccc3)cc1)[C@@H]2CO`, for which the max activity (at 19.5 µM unless noted) was 10.5% [at 0.6 µM].

As for `O=C(C1CCC1)N1CC(=O)N2[C@H](CO)[C@H](c3ccc(Br)cc3)[C@H]2C1`, the max activity (at 19.5 µM unless noted) is -11.4% [at 10 µM].

On to `Cc1nc(Cn2cnc(-c3nc(C(=O)NCc4cc(F)cc(F)c4)c4ccccn34)c2)cs1`, for which the max activity (at 19.5 µM unless noted) is 15.4%. As for `COC(=O)c1sccc1S(=O)(=O)N[C@@H]1CC[C@@H](N)C1`, for the setting “at 19.5 µM unless noted”, the max activity is -5.2%. Still for that read-out and setting: to `CN(c1ccccc1)c1ccc2ccc(C(=O)N3CCCC3)cn12` belongs -21% [at 0.16 µM]. Still for that read-out and setting: to `O=C(c1ccc(F)cc1)N1c2ccccc2Sc2ccc(C(F)(F)F)cc21` belongs 12.1% [at 10 µM]; to `O=C(NC1CCCC1)N1CCCCN2[C@@H](CO)[C@@H](c3ccc(-c4cccnc4)cc3)[C@@H]2C1`, -13.7% [at 2.6 µM]; to `CCc1ccc(S(=O)(=O)N2CCC3(CCC(C(=O)N4CCCC4)O3)CC2)cc1` (stereo not drawn), -11.2% [at 1.2 µM].

Turning to `CN1C(=O)c2cc(NC(=O)Cc3cccs3)ccc2OC[C@@H]2O[C@H](CC(=O)NCC3CCCCC3)CC[C@@H]21`, the max activity (at 19.5 µM unless noted) was 9.14% [at 0.6 µM]. Regarding `CN1C(=O)c2cc(NC(=O)Cc3cccs3)ccc2OC[C@@H]2O[C@H](CC(=O)N[C@H]3CCN(Cc4ccccc4)C3)CC[C@@H]21`, the max activity (at 19.5 µM unless noted) is 35.3% and 9.67%.

In the case of `CN1C(=O)c2cc(NC(=O)Cc3cccs3)ccc2OC[C@@H]2O[C@H](CC(=O)N[C@@H]3CCN(Cc4ccccc4)C3)CC[C@@H]21`, under “at 19.5 µM unless noted”, the max activity is 32%. Still for that read-out and setting: for `COc1cccc(C(=O)Nc2ccc3c(c2)C(=O)N(C)[C@@H]2CC[C@H](CC(=O)N[C@H](C)c4ccccc4)O[C@@H]2CO3)c1` the value was -19.3% [at 1.2 µM]; for `Cc1ccccc1-c1ccc([C@H]2[C@H](CO)N3CCCCN(S(=O)(=O)Cc4ccccc4)C[C@@H]23)cc1`, 27%; for `O=C(NCC1CC1)C1CN(C(=O)c2ccoc2)CC12CCOCC2` (stereo not drawn), 10.2% [at 0.16 µM]. For the molecule `CS(=O)(=O)N1CC(=O)N2[C@H](C1)[C@@H](c1ccc(C#CCC3CCCC3)cc1)[C@@H]2CO`, the max activity (at 19.5 µM unless noted) was 17.8% [at 0.3 µM].

As for `Cc1ccccc1S(=O)(=O)N1CC[C@H]2[C@H](CO)Nc3ccc(-c4ccc(F)cc4)cc3[C@H]21`, the max activity (at 19.5 µM unless noted) was -15.5% [at 5 µM].

Consider `CC(C)CNC(=O)C1Cn2ccnc2C2(CCN(c3ncccn3)CC2)O1` (stereo not drawn), for which the max activity (at 19.5 µM unless noted) is -6.18%. Still for that read-out and setting: for `Fc1cccc(CN2CCC3(CC2)CC(OCC2CC2)CO3)c1` (stereo not drawn) the value was -29.4% [at 10 µM]; for `COc1cccc(-c2nn(CC3CC3)c3c2[C@@H]2CN(C(=O)c4ccccc4)C[C@@H]2C3)c1`, 29.4%. Still for that read-out and setting: to `O=C(Cc1cccnc1)N1CC(=O)N2[C@H](CO)[C@@H](c3ccc(/C=C/c4ccccc4)cc3)[C@@H]2C1` belongs 14.8%. Same read-out and setting: to `O=C(Cc1cccnc1)N1CC(=O)N2[C@H](CO)[C@@H](c3ccc(/C=C/c4ccccc4)cc3)[C@H]2C1` belongs 15.6%. On to `O=C(Cc1cccnc1)N1CC(=O)N2[C@H](CO)[C@H](c3ccc(/C=C/c4ccccc4)cc3)[C@@H]2C1`, for which, under “at 19.5 µM unless noted”, the max activity was -6.67% [at 10 µM].

Consider `COCC(=O)N1CC(=O)N2[C@H](CO)[C@@H](c3ccc(-c4ccccc4F)cc3)[C@H]2C1`, for which the max activity (at 19.5 µM unless noted) is 10.5% [at 0.3 µM]. For `Cc1ccccc1-c1ccc([C@@H]2[C@H](CO)N3C(=O)CN(C(=O)c4ccncc4)C[C@@H]23)cc1`, under “at 19.5 µM unless noted”, the max activity is 13%.
